# This is part of a sample that, as a whole, favours compounds with a hit. Of some 83,000 tested, about 20% had one in any assay.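 Single-dose data. Exposure time 48 hours. Values below 10 considered active.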 Unmarked numbers belong to inactive results. Activity calls are given as the source filed them.
# Columns and labels:
# Assay in all cases: NCI-60 one-dose screen, 48 h (100 = growth as untreated, 0 = no growth, -100 = all killed)
# Settings in all cases: 10 µM
# [1] = system: DU-145 prostate
# [2] = system: K-562 leukemia
# [3] = system: MALME-3M melanoma
# [4] = system: RXF 393 renal
# [5] = system: SF-268 CNS
# [6] = system: SF-295 CNS
# [7] = system: SF-539 CNS
# [8] = system: UACC-257 melanoma
# [9] = system: M14 melanoma
# [10] = system: MDA-MB-231 breast
Structure (SMILES),growth [1],growth [2],growth [3],growth [4],growth [5] [%],growth [6],growth [7],growth [8] [%],growth [9],growth [10] [%]
O=[N+]([O-])c1ccc(-c2noc(-c3cccs3)n2)cc1,89.3%,93.7%,91.7%,92%,101,72.9%,81.3%,100,91.7%,
COc1cc2c(cc1OC)[C@H](C(=O)O)[C@@H](c1ccc(OC(C)C)c(OC)c1)N(C)C2=O,114%,99.6%,94.8%,,116,94.5%,94.4%,,104%,104
CS(=O)CC1=NC(=N)N=C1CS(C)=O (centres undefined),111%,99.4%,98%,107%,106,98.1%,99.5%,86.6,,
CCOC(=O)c1cc(/C=C/c2ccc(Cl)cc2Cl)on1,30.6%,5.36% (active),69.6%,-37.3% (active),89.1,17.6%,-48.5% (active),105,56%,
c1ccc(Cc2ccccc2)cc1,103%,119%,96%,,107,110%,93.5%,,112%,105
CCc1nn(Cc2ccccc2)c2nc(C)c(CCc3ccccc3)c(Cl)c12,102%,61.1%,75.5%,,106,85.1%,86.7%,,100%,99.7
CC(=O)c1ccc2c(ccc3ccccc32)c1,111%,90.5%,110%,,104,99.3%,97.5%,108,89.1%,105
Cc1cc2nc(CC(=O)c3ccccc3)c(=O)[nH]c2cc1C,112%,90.1%,101%,101%,108,89.8%,95.6%,106,87.2%,
Clc1ccc(-c2nnc(-c3cccc4ccccc34)o2)cc1,114%,104%,99.8%,102%,103,110%,94.8%,78,103%,
CC(=O)Cc1cc(-c2cc(CC(C)=O)[nH]n2)n[nH]1,107%,99.5%,94.6%,103%,98.5,94.7%,98%,93,,
Nc1nc2c(c(-c3nc(N)nc4c3CCc3ccccc3-4)n1)CCc1ccccc1-2,107%,99.2%,85.3%,115%,103,99.5%,93.1%,109,105%,
CC(C)=C(NC(=O)c1ccccc1)C(=O)O,106%,102%,99%,103%,96.1,116%,110%,97.5,108%,
COC(=O)c1[nH]c(=O)c(C#N)c(C(=O)OC)c1C(=O)c1ccccc1,104%,102%,96.8%,122%,99.4,96.2%,97.1%,86.1,107%,
CN(C)c1nc2c([nH]1)c(=O)n(C)c(=O)n2C,116%,96.5%,101%,,105,104%,107%,87.8,108%,107
O=C(Cc1nc2ccc([N+](=O)[O-])cc2nc1CC(=O)c1ccccc1)c1ccccc1,50.6%,43.8%,46.8%,89.1%,73.9,53%,18.3%,86.9,48.4%,
CCCCNC(=O)C(=O)NCCCC,103%,108%,95.4%,107%,97.9,102%,101%,105,104%,
OC1CCCc2ccccc21 (centres undefined),114%,97.9%,78.8%,,116,93.2%,96.4%,,113%,117

Structure (SMILES),growth [1],growth [2],growth [3],growth [4],growth [5] [%],growth [6],growth [7],growth [8] [%],growth [9],growth [10] [%]
CCOC(=O)c1cc(/C=C/c2cccc(Cl)c2)on1,95.2%,31.6%,93.1%,97.1%,93.7,88.2%,89.6%,108,78.8%,
Cc1cc2nc(CC(=O)c3cccc([N+](=O)[O-])c3)c(=O)[nH]c2cc1C,100%,73.7%,98.5%,107%,98.1,75.4%,88.2%,97,81.4%,
COc1ccc2c(c1)CCc1c-2n[nH]c1-c1[nH]nc2c1CCc1cc(OC)ccc1-2,86.2%,20.8%,46.6%,54.3%,86.2,29.6%,31.8%,82.5,36.1%,
c1csc(-c2cc(-c3cc(-c4cccs4)[nH]n3)n[nH]2)c1,106%,84.7%,88.3%,112%,107,96.8%,93.8%,109,96.9%,
Cc1cc(NC(=O)CSCC(=O)O)no1,112%,117%,96.8%,103%,114,94.2%,96.4%,95.4,99.6%,
COc1ccccc1NC(=O)C1=C(C)NC(C)=C(C(=O)Nc2ccccc2OC)C1c1cccc([N+](=O)[O-])c1,84.1%,57.3%,84.7%,79.2%,67,49.5%,75.2%,92.3,76.5%,
O=C(O)c1ccc(S(=O)(=O)O)cc1,133%,114%,97.2%,,123,107%,97.9%,,117%,107
c1c(-c2cc(C3CC3)[nH]n2)n[nH]c1C1CC1,111%,70.9%,92.2%,108%,107,98%,101%,90.8,98.9%,
CSc1[nH]c(=O)ncc1F,106%,111%,97.8%,105%,,97.4%,95.7%,72.8,103%,
CCc1nc(N)nc(N)c1-c1ccc(Cl)cc1,55.4%,20.3%,,71.6%,49.2,37.5%,,72.4,40.9%,69.9
CCOC(=O)c1ccc(Nc2sc(C(=O)c3cccc([N+](=O)[O-])c3)c(N)c2C#N)cc1,29.2%,16.1%,,15.8%,44.4,-44.3% (active),1.59% (active),17.4,,45.9
C/C(O)=C(\C=N\C(N)=S)C(=O)Nc1ccccc1,109%,107%,,107%,101,110%,114%,97.7,105%,92.2
CNc1nc(NC)c2cn[nH]c2n1,113%,104%,,101%,114,98.4%,103%,,102%,108
CN(C)CCN(C)CC(C)(C)C(=O)/C=C/c1ccc(Cl)cc1,6.16% (active),4.79% (active),-27.7% (active),-82.8% (active),,20.5%,-25.9% (active),23.1,-64.4% (active),
O=C(c1ccc(O)cc1)c1ccc(O)cc1,110%,102%,,113%,102,102%,100%,96.2,98.7%,125
CC1C(=O)c2ccccc2CC1C(=O)O (centres undefined),135%,103%,,120%,130,,101%,92.8,113%,109
